Results reported in PubChem BioAssay (NCATS).
Results filed as inconclusive are left out. The source made the active and inactive calls. Unless noted, calls come from the whole dose curve; as a rule, active = well fitted curve in the direction sought with a large enough effect; inconclusive = small, poorly fitted or top-dose-only effect, or another doubt; inactive = no such curve, though single readings can be large; an effect the other way counts as inactive or inconclusive.

What was measured:
[1] = biological target: Ubiquitin carboxyl-terminal hydrolase 2 (Homo sapiens) (UniProt O75604); assay: qHTS Validation Assay for Inhibitors of Ubiquitin-specific Protease USP2a Using CHOP2 as the Reporter (AID 463106)
Procedure, shortened: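 Inhibition is expressed relative to NEM as the full-inhibition control, with concentration-response curves classed by fit quality, magnitude and activity. Enzyme (USP2 core, 10nM) meets 25nM Ub-CHOP2 after compound preincubation; readings are taken at 60min.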

[2] = biological target: DNA polymerase III PolC-type (Bacillus subtilis (strain 168)) (UniProt P13267); assay: qHTS Validation Assay for the Inhibitors of DNA Replication in Gram-Positive Bacteria (AID 485295);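 note: reconstituted holoenzyme with PolC plus beta clamp SSB and primase; PicoGreen fluorescence of double-stranded DNA made on primed circular M13 template; series mostly up to about 57 µM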
Procedure, shortened: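 Primed replication of single-stranded M13Gori by a four-protein B. subtilis holoenzyme is measured at room temperature. Double-stranded product is quantified by PicoGreen fluorescence after an EDTA stop; inhibition is scaled between DMSO and EDTA controls.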

[3] = qHTS Validation Assay to Find Inhibitors of Chronic Active B-Cell Receptor Signaling (AID 485345; active = well fitted curve in the direction sought with a large enough effect in the main read-out, with a control signal flat, not every such curve was filed as active)
Procedure, shortened: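 TMD8 ABC-DLBCL cells with dox-inducible green luciferase–IκBα fusion and red native luciferase; compounds 46 uM–3 nM, 4 h at 37C with doxycycline in 0.5% FBS IMDM. Green/red ratio normalized to basal and 10 uM MG-132.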

[4] = biological target: Beta-2 adrenergic receptor (Homo sapiens) (UniProt P07550); assay: qHTS validation assay of beta-arrestin-biased ligands of beta2-adrenergic receptor (AID 485366)
Procedure, shortened: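 Agonism was measured as beta-arrestin recruitment to recombinant beta2-AR, releasing tTA to drive luciferase. Cells were exposed for 18 hr at 37 degrees C to a series up to 46 microM. %Activity from corrected luminescence gave concentration-response curves.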

[5] = biological target: ATP-dependent 6-phosphofructokinase (Trypanosoma brucei brucei) (UniProt O15648); assay: qHTS Validation Assay to Find Inhibitors of T. brucei phosphofructokinase (AID 485368)
Procedure, shortened: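 ADP-Glo luminescence, two-step: residual ATP depleted, then ADP converted to ATP for luciferase. Enzyme 1.25 nM, F6P 0.5 mM, ATP 0.1 mM, pH 8.0 TEA buffer, 45 min RT. Curves fitted and classed by quality and efficacy.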

[6] = Quantitative high throughput screen for delayed death inhibitors of the malarial parasite plastid, 96 hour incubation (AID 488745); note: nearly all actives have a fitted effect of over 70% in size; note: potency is the fitted concentration of half-maximal effect
Procedure, shortened: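 Readout is firefly luciferase luminescence from an integrated reporter in P. falciparum; lower signal marks inhibited growth. Cultures at 2% hematocrit and 0.1% parasitemia were treated with compound across two generations (96 h, 37 C, 5% CO2).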

[7] = biological target: Thioredoxin reductase 1, cytoplasmic (Rattus norvegicus) (UniProt O89049); assay: qHTS Assay for Substrates of Mammalian Selenoprotein Thioredoxin Reductase 1 (TrxR1) (AID 488772);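 note: series mostly up to about 57 µM; a drop in NADPH fluorescence below the no-compound background marks a TrxR1 substrate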
Procedure, shortened: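 In this dual-purpose format, potential substrates are identified from the first fluorescence read after selenite addition, not from the 8-minute delta. Rat enzyme is preincubated with NADPH and then with compound at ~22 deg C.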

[8] = biological target: Thioredoxin reductase 1, cytoplasmic (Rattus norvegicus) (UniProt O89049); assay: qHTS Assay for Inhibitors of Mammalian Selenoprotein Thioredoxin Reductase 1 (TrxR1) (AID 488773); conditions: Potency: inhibition; note: nearly all actives have a fitted effect of over 40% in size; note: potency is the fitted concentration of half-maximal effect
Procedure, shortened: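 Inhibition is scored from the loss of NADPH fluorescence between first and last reads of an 8-min kinetic run. Selenite (400 uM) was the substrate, added after 15 min compound preincubation at room temperature.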

[9] = biological target: Tumor susceptibility gene 101 protein (Homo sapiens) (UniProt Q99816); assay: qHTS Validation Assay for Iinhibitors of HIV-1 Budding by Blocking the Interaction of PTAP/TSG101 (AID 485342; calls by dose curve)
Procedure, shortened: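 Fluorescence anisotropy measured PTAP-Tsg101 interaction. Final concentrations were 10 uM protein domain and 50 nM labeled peptide, equilibrated 20 min at room temperature.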

Measured: Potency

Sequence of Thioredoxin reductase 1, cytoplasmic (Rattus norvegicus) (O89049 whole entry, looked up): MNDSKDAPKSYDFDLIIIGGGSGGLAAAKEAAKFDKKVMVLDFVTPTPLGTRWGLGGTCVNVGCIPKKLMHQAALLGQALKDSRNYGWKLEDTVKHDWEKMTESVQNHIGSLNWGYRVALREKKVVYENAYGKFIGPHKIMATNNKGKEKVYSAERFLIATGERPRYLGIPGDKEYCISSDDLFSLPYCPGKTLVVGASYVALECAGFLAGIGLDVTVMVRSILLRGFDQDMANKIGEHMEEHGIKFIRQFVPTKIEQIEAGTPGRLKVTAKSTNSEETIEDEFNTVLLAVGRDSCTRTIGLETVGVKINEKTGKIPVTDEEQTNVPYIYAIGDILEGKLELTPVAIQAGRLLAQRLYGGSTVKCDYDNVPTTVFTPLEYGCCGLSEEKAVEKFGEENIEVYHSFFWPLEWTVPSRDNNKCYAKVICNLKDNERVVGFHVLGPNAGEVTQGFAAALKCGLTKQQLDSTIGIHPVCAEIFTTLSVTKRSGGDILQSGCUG
Sequence of Ubiquitin carboxyl-terminal hydrolase 2 (Homo sapiens) (O75604 whole entry, looked up): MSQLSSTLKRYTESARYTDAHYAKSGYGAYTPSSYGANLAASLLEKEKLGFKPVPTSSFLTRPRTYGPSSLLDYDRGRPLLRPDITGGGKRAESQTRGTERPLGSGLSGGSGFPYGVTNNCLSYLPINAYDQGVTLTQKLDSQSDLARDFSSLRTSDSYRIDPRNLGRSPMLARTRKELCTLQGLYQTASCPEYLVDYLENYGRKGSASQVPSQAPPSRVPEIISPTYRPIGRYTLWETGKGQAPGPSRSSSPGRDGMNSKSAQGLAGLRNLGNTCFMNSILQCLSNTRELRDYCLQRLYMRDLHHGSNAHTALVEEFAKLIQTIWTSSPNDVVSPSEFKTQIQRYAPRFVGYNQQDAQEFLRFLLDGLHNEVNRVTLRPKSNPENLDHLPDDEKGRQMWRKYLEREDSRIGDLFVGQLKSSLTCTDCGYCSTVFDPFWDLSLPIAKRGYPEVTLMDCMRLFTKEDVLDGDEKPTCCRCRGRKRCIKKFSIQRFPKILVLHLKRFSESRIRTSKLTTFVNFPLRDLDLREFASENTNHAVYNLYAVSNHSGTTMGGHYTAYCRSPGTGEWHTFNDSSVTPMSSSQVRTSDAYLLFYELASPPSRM
Sequence of DNA polymerase III PolC-type (Bacillus subtilis (strain 168)) (P13267 whole entry, looked up): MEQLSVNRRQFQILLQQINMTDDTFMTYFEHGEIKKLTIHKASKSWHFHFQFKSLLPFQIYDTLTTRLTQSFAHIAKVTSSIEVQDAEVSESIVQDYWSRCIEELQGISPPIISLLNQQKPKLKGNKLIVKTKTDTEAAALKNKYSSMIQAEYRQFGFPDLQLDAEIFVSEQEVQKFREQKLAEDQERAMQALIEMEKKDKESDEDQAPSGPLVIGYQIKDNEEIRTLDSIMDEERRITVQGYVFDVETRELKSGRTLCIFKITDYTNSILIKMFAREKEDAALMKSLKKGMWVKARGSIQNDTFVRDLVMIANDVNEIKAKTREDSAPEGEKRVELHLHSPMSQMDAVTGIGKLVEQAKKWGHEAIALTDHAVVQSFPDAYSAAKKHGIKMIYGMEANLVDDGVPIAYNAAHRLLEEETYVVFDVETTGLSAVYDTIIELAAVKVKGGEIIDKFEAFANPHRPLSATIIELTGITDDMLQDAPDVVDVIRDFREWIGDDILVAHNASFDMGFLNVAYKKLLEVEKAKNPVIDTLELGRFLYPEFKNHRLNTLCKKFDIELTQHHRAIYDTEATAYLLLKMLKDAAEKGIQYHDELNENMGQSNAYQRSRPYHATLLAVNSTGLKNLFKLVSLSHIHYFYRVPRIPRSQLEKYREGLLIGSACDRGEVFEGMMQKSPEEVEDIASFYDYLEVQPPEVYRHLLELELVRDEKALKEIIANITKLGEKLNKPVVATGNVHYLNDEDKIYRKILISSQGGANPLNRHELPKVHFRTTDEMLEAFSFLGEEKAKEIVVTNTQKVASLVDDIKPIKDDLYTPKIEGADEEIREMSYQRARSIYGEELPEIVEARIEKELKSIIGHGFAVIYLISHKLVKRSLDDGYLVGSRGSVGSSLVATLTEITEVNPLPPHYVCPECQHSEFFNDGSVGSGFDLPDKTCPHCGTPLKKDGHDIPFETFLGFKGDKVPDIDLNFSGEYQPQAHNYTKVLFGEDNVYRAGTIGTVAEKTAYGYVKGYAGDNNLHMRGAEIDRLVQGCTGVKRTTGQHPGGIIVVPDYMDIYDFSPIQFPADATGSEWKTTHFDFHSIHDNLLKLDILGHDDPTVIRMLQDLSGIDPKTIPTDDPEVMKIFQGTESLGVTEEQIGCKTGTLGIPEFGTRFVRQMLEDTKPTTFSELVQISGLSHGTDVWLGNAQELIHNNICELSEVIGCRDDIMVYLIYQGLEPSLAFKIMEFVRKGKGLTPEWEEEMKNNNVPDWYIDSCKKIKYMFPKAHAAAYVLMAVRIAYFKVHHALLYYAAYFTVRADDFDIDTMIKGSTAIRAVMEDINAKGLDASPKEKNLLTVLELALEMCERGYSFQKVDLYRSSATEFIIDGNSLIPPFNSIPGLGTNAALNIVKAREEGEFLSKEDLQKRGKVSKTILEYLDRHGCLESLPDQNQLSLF
Sequence of Beta-2 adrenergic receptor (Homo sapiens) (P07550 whole entry, looked up): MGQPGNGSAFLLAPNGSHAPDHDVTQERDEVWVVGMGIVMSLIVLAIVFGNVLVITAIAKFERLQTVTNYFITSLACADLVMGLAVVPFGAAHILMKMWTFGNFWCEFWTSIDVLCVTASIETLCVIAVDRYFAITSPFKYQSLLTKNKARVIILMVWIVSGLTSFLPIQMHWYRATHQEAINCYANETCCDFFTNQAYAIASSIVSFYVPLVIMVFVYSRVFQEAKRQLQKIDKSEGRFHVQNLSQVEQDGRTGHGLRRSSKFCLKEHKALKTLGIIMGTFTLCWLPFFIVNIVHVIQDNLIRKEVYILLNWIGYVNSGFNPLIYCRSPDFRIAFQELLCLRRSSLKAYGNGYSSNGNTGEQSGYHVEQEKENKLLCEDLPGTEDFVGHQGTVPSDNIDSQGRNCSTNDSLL
Sequence of Tumor susceptibility gene 101 protein (Homo sapiens) (Q99816 whole entry, looked up, the tested form may be a part): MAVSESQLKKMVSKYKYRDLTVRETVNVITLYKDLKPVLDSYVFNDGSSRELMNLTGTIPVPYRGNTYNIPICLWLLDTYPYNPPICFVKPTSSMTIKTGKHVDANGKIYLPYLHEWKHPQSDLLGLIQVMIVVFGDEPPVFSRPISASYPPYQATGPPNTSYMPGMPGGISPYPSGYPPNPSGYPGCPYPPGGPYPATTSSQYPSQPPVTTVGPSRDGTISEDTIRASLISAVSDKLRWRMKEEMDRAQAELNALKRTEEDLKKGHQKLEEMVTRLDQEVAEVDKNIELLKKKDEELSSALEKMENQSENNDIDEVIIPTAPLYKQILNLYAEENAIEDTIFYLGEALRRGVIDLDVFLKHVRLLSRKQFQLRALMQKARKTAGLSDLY
Sequence of ATP-dependent 6-phosphofructokinase (Trypanosoma brucei brucei) (O15648 whole entry, looked up): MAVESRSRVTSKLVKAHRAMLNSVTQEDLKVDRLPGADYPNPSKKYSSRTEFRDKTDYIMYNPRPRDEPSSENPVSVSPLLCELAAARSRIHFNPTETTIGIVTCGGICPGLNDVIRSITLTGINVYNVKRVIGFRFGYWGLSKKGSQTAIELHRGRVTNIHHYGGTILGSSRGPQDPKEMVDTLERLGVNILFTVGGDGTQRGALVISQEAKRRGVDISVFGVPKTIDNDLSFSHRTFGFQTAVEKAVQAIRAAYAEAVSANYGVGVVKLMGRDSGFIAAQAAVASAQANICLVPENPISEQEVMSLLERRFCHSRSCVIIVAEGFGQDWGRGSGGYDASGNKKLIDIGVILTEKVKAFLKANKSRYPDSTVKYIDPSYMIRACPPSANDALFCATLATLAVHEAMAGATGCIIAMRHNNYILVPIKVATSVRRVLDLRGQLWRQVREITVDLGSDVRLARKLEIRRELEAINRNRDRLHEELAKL

N=C(N)SCCc1ccc(CCSC(=N)N)cc1
not listed: [9]
inactive: all other assays above

CC(C)(C)c1ccc(S(=O)(=O)/C=C/C#N)cc1
inactive: [1] | [2] | [4]
active: [8] 377 nM

Cc1ccc(S(=O)(=O)/C=C/C#N)cc1
active: [8] 238 nM
inactive: [1] | [2] | [9] | [7]

O=c1[nH]c2cc(Cl)c(Cl)cc2[nH]c1=O
inactive: [1] | [9] | [3] | [4] | [8]

CCCCCCCCCCCCCCCC(=O)NCC(COP(=O)([O-])OCC[N+](C)(C)C)OCC (stereo unspecified)
inactive: [1] | [2] | [3] | [6] | [8]

CCOC(=O)C1=C(C)NC(C)=C(C(=O)OCC)C1c1c(F)c(F)c(F)c(F)c1F
inactive: [1] | [2] | [9] | [7] | [8]

O=C(/C=C/c1ccc(O)cc1)c1ccc(O)cc1O
inactive: [1] | [2] | [4] | [7]

C[N+](C)(CCCCCC[N+](C)(C)CCCN1C(=O)c2cccc3cccc(c23)C1=O)CCCN1C(=O)c2cccc3cccc(c23)C1=O
active: [6] 928 nM
not listed: [2] | [5]
inactive: all other assays above

Nc1ncnc2c1c(I)cn2[C@@H]1C[C@H](N)[C@@H](O)[C@H]1O
inactive: [1] | [2] | [4] | [7] | [8]

O=c1[nH]c2cc([N+](=O)[O-])c([N+](=O)[O-])cc2[nH]c1=O
not listed: [9]
inactive: all other assays above
